Compounds without any hit were thinned out: in the full panel of roughly 79,000, 15% have a hit. A number with no mark means an inactive call. Activity calls are given as the source filed them. Cut-off read from the data, not from the text of the source: active = growth inhibition above about 70%; inactive = the rest.

Test [1] can be described thus: NCI Yeast Anticancer Drug Screen. Data for the rad50 strain (AID 155).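 Note: 0% = growth of vehicle-only cultures of the same strain.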 The settings on record: S. cerevisiae rad50 strain growth inhibition, stronger effect = higher value. In outline:
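Growth of the mutant yeast was measured after compound exposure and referenced to vehicle-treated cultures.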

Test [2] is described as follows: NCI Yeast Anticancer Drug Screen. Data for the mec2-1 strain (AID 157). The settings on record: S. cerevisiae mec2-1 strain, stronger effect = higher value. Summed up: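 Yeast mec2-1 mutant treated with compound. Readout: growth inhibition vs vehicle controls.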
A short description of test [3]: NCI Yeast Anticancer Drug Screen. Data for the sgs1 mgt1 strain (AID 161).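 Note: 0% = growth of cultures given vehicle only.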 The settings on record: S. cerevisiae sgs1 mgt1 strain, stronger effect = higher value. In outline:
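Mutant yeast exposed to compound; growth scored against vehicle-only wells.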

Test [4] in a line: NCI Yeast Anticancer Drug Screen. Data for the cln2 rad14 strain (AID 165).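 Note: 0% = growth equal to vehicle treated cultures.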 The settings on record: S. cerevisiae cln2 rad14 strain, stronger effect = higher value. In outline: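 cln2 rad14 yeast strain; compound exposure; growth inhibition read vs vehicle controls.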
Test [5] is described as follows: NCI Yeast Anticancer Drug Screen. Data for the bub3 strain (AID 167). The settings on record: S. cerevisiae bub3 mutant strain, stronger effect = higher value. Summed up: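 Whole-cell yeast assay. The mutant strain was incubated with compounds, and growth inhibition was determined by comparison with vehicle-treated cells.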
Test [6] in a line: NCI Yeast Anticancer Drug Screen. Data for the mlh1 rad18 strain (AID 175). As to conditions: S. cerevisiae mlh1 rad18 strain growth inhibition, stronger effect = higher value. In outline:
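Yeast w/ defined DNA-repair lesions; compound exposure; growth vs vehicle controls → % inhibition.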

[7] abbreviates: at 5.0 µM (retest, dose inferred, filed as 0.5).
[8] abbreviates: at 50.0 µM (retest, dose inferred, filed as 5.0).

Turning to `C/C(=C\c1ccccc1)c1ccncc1`, the growth inhibition in test [1] (setting [7]) was -17%; in test [1] (setting [8]) it was 48%; in test [1] (at 50.0 µM) it was 64.7%; in test [2] (setting [7]), 14%; in test [2] (setting [8]), 12%; in test [2] (at 50.0 µM) it was 44.2%. Moreover, the growth inhibition is -8% in test [3] (setting [7]); 51% in test [3] (setting [8]); 65.6% in test [3] (at 50.0 µM); -8% in test [4] (setting [7]); 21% in test [4] (setting [8]); 35.9% in test [4] (at 50.0 µM). Further, the growth inhibition was -9% in test [5] (setting [7]); 48% in test [5] (setting [8]); 45.8% in test [5] (at 50.0 µM); -11% in test [6] (setting [7]); 24% in test [6] (setting [8]); 54.9% in test [6] (at 50.0 µM).

On to `CSC(SC)(C(=O)O)c1cc(-c2c(Cl)cccc2Cl)no1`, for which the growth inhibition was 3% in test [1] (setting [7]); 27% in test [1] (setting [8]); 39% in test [1] (at 50.0 µM); 2% in test [2] (setting [7]); 42% in test [2] (setting [8]); 44% in test [2] (at 50.0 µM). Besides, the growth inhibition is 7% in test [3] (setting [7]); 48% in test [3] (setting [8]); 95.5% (active) in test [3] (at 50.0 µM); -1% in test [4] (setting [7]); -5% in test [4] (setting [8]); 17.1% in test [4] (at 50.0 µM). The growth inhibition was 13% in test [5] (setting [7]); 73% (active) in test [5] (setting [8]); 51.6% in test [5] (at 50.0 µM); 0% in test [6] (setting [7]); 36% in test [6] (setting [8]); 84.4% (active) in test [6] (at 50.0 µM).

As for `Oc1ccccc1C(c1ccccc1O)C(Cl)(Cl)Cl`, the growth inhibition is 94% (active) in test [1] (setting [7]); 96% (active) in test [1] (setting [8]); 95.7% (active) in test [1] (at 50.0 µM); 96% (active) in test [2] (setting [7]); 97% (active) in test [2] (setting [8]); 98.5% (active) in test [2] (at 50.0 µM). In addition, the growth inhibition in test [3] (setting [7]) is 94% (active); in test [3] (setting [8]), 96% (active); in test [3] (at 50.0 µM), 97.3% (active); in test [4] (setting [7]), 97% (active); in test [4] (setting [8]), 96% (active); in test [4] (at 50.0 µM) it was 95% (active). The growth inhibition in test [5] (setting [7]) was 84% (active); in test [5] (setting [8]) it was 96% (active); in test [5] (at 50.0 µM), 98.2% (active); in test [6] (setting [7]), 91% (active); in test [6] (setting [8]), 96% (active); in test [6] (at 50.0 µM), 98% (active).

Consider `NNC(=S)NN/C=C(\C=Nc1ccccc1)[N+](=O)[O-]`, for which the growth inhibition in test [1] (setting [7]) was 19%; in test [1] (setting [8]), 80% (active); in test [1] (at 50.0 µM), 69.8%; in test [2] (setting [7]), -29%; in test [2] (setting [8]) it was 70% (active); in test [2] (at 50.0 µM) it was 68%. The growth inhibition in test [3] (setting [7]) is 7%; in test [3] (setting [8]), 62%; in test [3] (at 50.0 µM) it was 65.5%; in test [4] (setting [7]), -17%; in test [4] (setting [8]), 57%; in test [4] (at 50.0 µM), 57.5%. Further, the growth inhibition in test [5] (setting [7]) is -6%; in test [5] (setting [8]), 64%; in test [5] (at 50.0 µM), 75.1% (active); in test [6] (setting [7]) it was -20%; in test [6] (setting [8]), 86% (active); in test [6] (at 50.0 µM), 68.8%.

Turning to `c1ccc(CCc2c[nH]c3ccccc23)cc1`, the growth inhibition in test [1] (setting [7]) is -7%; in test [1] (setting [8]), -1%; in test [1] (at 50.0 µM) it was 59.6%; in test [2] (setting [7]), 0%; in test [2] (setting [8]), 0%; in test [2] (at 50.0 µM), 27.5%. For the same compound, the growth inhibition in test [3] (setting [7]) is -7%; in test [3] (setting [8]), 12%; in test [3] (at 50.0 µM), 72.5% (active); in test [4] (setting [7]), -52%; in test [4] (setting [8]) it was -2%; in test [4] (at 50.0 µM), 5.9%. Besides, the growth inhibition was -14% in test [5] (setting [7]); 41% in test [5] (setting [8]); 87.5% (active) in test [5] (at 50.0 µM); -8% in test [6] (setting [7]); 43% in test [6] (setting [8]); 49% in test [6] (at 50.0 µM).

Take `CC(=O)OCc1ccc(O)c2ncccc12`: the growth inhibition in test [1] (setting [7]) is -127%; in test [1] (setting [8]), 74% (active); in test [1] (at 50.0 µM) it was 95.7% (active); in test [2] (setting [7]), -49%; in test [2] (setting [8]), 83% (active); in test [2] (at 50.0 µM) it was 94% (active). In addition, the growth inhibition is -51% in test [3] (setting [7]); 45% in test [3] (setting [8]); 54.2% in test [3] (at 50.0 µM); -44% in test [4] (setting [7]); 75% (active) in test [4] (setting [8]); 41% in test [4] (at 50.0 µM). Further, the growth inhibition is -56% in test [5] (setting [7]); 74% (active) in test [5] (setting [8]); 67.1% in test [5] (at 50.0 µM); -103% in test [6] (setting [7]); 54% in test [6] (setting [8]); 55% in test [6] (at 50.0 µM).

As for `Cc1ccc2c(c1)C1(C)C=C(CN3CCN(C)CC3)C(=O)CC1O2` (stereo not given), the growth inhibition in test [1] (setting [7]) is 16%; in test [1] (setting [8]), 97% (active); in test [1] (at 50.0 µM) it was 99.6% (active); in test [2] (setting [7]), 20%; in test [2] (setting [8]) it was 99% (active); in test [2] (at 50.0 µM), 99.7% (active). The growth inhibition in test [3] (setting [7]) was 22%; in test [3] (setting [8]) it was 99% (active); in test [3] (at 50.0 µM) it was 99.8% (active); in test [4] (setting [7]), -4%; in test [4] (setting [8]), 99% (active); in test [4] (at 50.0 µM), 99.6% (active). Further, the growth inhibition in test [5] (setting [7]) was -3%; in test [5] (setting [8]), 99% (active); in test [5] (at 50.0 µM), 99.7% (active); in test [6] (setting [7]), 11%; in test [6] (setting [8]) it was 99% (active); in test [6] (at 50.0 µM) it was 99.5% (active).

As to `COc1ccc2nc3cc(Cl)ccc3c(NCCNc3c4ccc(Cl)cc4nc4ccc(OC)cc34)c2c1`, the growth inhibition in test [1] (setting [7]) was 34%; in test [1] (setting [8]), 97% (active); in test [1] (at 50.0 µM), 98.5% (active); in test [2] (setting [7]), 26%; in test [2] (setting [8]) it was 97% (active); in test [2] (at 50.0 µM) it was 92.8% (active). In addition, the growth inhibition in test [3] (setting [7]) is 20%; in test [3] (setting [8]), 99% (active); in test [3] (at 50.0 µM), 96.2% (active); in test [4] (setting [7]), 37%; in test [4] (setting [8]), 90% (active); in test [4] (at 50.0 µM) it was 98.4% (active). The growth inhibition in test [5] (setting [7]) is 16%; in test [5] (setting [8]) it was 97% (active); in test [5] (at 50.0 µM) it was 99.2% (active); in test [6] (setting [7]) it was 28%; in test [6] (setting [8]) it was 97% (active); in test [6] (at 50.0 µM) it was 97.3% (active).

On to `OCc1ccc(OCc2ccccc2)c(OCc2ccccc2)c1`, for which the growth inhibition in test [1] (setting [7]) was 6%; in test [1] (setting [8]), 15%; in test [1] (at 50.0 µM), 88.2% (active); in test [2] (setting [7]) it was 7%; in test [2] (setting [8]), 14%; in test [2] (at 50.0 µM), 77.1% (active). For the same compound, the growth inhibition in test [3] (setting [7]) was -8%; in test [3] (setting [8]), 47%; in test [3] (at 50.0 µM) it was 92.8% (active); in test [4] (setting [7]) it was 51%; in test [4] (setting [8]) it was 26%; in test [4] (at 50.0 µM), 80.3% (active). Further, the growth inhibition was 10% in test [5] (setting [7]); 55% in test [5] (setting [8]); 94.5% (active) in test [5] (at 50.0 µM); 0% in test [6] (setting [7]); 62% in test [6] (setting [8]); 96.5% (active) in test [6] (at 50.0 µM).

As to `CCCN(CCC)C(=S)N/N=C(/C)c1ccccc1O`, the growth inhibition in test [1] (setting [7]) is -8%; in test [1] (setting [8]) it was 98% (active); in test [1] (at 50.0 µM), 77.8% (active); in test [2] (setting [7]) it was -29%; in test [2] (setting [8]), 98% (active); in test [2] (at 50.0 µM), 85.7% (active). For the same compound, the growth inhibition is -29% in test [3] (setting [7]); 97% (active) in test [3] (setting [8]); 87.2% (active) in test [3] (at 50.0 µM); -26% in test [4] (setting [7]); 97% (active) in test [4] (setting [8]); 86.8% (active) in test [4] (at 50.0 µM). Also, the growth inhibition in test [5] (setting [7]) was -58%; in test [5] (setting [8]), 98% (active); in test [5] (at 50.0 µM), 89% (active); in test [6] (setting [7]), -23%; in test [6] (setting [8]), 98% (active); in test [6] (at 50.0 µM) it was 90.8% (active).

The record behind these values is PubChem BioAssay (NCI).
